Data from PubChem BioAssay (EPA / NIEHS).
Records with an inconclusive call do not appear. The source made the active and inactive calls. Rule for the calls, unless noted: active = hit-call score of the fitted dose curve at least 0.9, where 1 is the maximum; inconclusive = response in the unintended direction; inactive = score below 0.9.

Experiments:
[1] = target: human c-Jun N-terminal Kinases (JNK2), MAPK9 (gene 5601) (UniProt P45984); assay: NVS_ENZ_hJNK2: NovaScreen (NVS) Enzymatic Assay for human c-Jun N-terminal Kinases (JNK2) (AID 2283171)
Chain of human c-Jun N-terminal Kinases (JNK2), MAPK9 (gene 5601) (P45984 whole entry, looked up): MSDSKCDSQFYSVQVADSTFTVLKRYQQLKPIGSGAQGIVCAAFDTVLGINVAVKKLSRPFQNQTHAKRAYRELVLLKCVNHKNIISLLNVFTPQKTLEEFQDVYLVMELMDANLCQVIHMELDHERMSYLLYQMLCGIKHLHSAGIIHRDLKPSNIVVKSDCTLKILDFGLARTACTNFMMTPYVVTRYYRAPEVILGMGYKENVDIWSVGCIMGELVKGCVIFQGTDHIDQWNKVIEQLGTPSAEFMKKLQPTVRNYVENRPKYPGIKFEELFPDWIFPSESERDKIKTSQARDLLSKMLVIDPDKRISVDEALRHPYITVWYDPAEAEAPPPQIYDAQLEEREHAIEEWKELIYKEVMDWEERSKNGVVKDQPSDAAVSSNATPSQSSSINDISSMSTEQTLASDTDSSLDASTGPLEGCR
Method in brief: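 Chemicals first tested in duplicate at 25 uM, then in singleton concentration series up to 50 uM, against extracted JNK2 enzyme. Activity loss read by fluorescence with mobility-shift separation 1 h post-dose; DMSO baseline.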

[2] = target: Mitogen-activated protein kinase 3 (Homo sapiens) (UniProt P27361); assay: NVS_ENZ_hMAPK3: NovaScreen (NVS) Enzymatic Assay for human Mitogen-Activated Protein Kinase 3 (MAPK 3) (AID 2283177)
Chain of Mitogen-activated protein kinase 3 (Homo sapiens) (P27361 whole entry, looked up): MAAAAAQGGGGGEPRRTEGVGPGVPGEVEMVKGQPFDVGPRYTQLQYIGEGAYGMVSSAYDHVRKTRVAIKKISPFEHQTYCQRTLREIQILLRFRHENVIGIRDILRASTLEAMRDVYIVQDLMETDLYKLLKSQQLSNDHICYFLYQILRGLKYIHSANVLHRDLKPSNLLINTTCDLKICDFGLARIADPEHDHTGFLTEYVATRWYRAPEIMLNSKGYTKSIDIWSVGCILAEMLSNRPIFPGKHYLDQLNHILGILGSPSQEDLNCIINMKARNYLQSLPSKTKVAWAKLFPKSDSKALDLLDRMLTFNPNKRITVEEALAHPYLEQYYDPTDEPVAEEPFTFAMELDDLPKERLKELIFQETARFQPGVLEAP
Method in brief: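 Chemicals were first tested in duplicate at 25 uM, with hits re-run as concentration series (max 50 uM). Recombinant enzyme activity, measured 1 h post-dose in a cell-free format, was read by fluorescence/mobility shift relative to DMSO.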

[3] = target: human Mitogen- and Stress-activated Protein Kinase-1 (Msk1), RPS6KA5 (gene 9252) (UniProt O75582); assay: NVS_ENZ_hMsk1: NovaScreen (NVS) Enzymatic Assay for human Mitogen- and Stress-activated Protein Kinase-1 (Msk1) (AID 2283187)
Chain of human Mitogen- and Stress-activated Protein Kinase-1 (Msk1), RPS6KA5 (gene 9252) (O75582 whole entry, looked up): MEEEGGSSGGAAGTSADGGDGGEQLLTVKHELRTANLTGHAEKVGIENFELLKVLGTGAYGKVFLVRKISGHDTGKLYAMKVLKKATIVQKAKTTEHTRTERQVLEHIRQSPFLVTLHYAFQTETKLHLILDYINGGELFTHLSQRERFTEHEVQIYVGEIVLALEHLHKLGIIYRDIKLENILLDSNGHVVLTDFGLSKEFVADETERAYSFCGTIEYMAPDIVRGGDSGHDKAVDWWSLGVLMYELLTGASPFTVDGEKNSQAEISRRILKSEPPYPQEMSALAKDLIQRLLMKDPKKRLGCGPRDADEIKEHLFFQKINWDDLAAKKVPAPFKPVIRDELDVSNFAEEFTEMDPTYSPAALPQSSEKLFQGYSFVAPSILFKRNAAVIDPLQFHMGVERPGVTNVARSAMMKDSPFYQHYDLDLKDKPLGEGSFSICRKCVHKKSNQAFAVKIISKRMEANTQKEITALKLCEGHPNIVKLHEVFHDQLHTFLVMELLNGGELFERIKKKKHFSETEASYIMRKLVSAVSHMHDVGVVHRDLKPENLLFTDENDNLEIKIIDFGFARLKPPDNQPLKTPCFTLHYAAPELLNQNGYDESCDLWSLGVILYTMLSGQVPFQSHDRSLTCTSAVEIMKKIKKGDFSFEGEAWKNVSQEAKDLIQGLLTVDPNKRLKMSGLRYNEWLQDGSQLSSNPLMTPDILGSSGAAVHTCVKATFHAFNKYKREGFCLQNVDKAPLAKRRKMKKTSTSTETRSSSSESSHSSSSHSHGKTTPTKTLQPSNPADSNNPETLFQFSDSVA
Method in brief: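 Chemicals first run in duplicate at 25 uM, with actives followed up in singleton concentration series to 50 uM maximum. Enzyme activity came from substrate/product mobility-shift separation with fluorescence detection after 1 h incubation of the recombinant protein.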

[4] = target: human Phosphodiesterase 4A1 (PDE4A1), PDE4A (gene 5141) (UniProt P27815); assay: NVS_ENZ_hPDE4A1: NovaScreen (NVS) Enzymatic Assay for human Phosphodiesterase 4A1 (PDE4A1) (AID 2283191)
Chain of human Phosphodiesterase 4A1 (PDE4A1), PDE4A (gene 5141) (P27815 whole entry, looked up): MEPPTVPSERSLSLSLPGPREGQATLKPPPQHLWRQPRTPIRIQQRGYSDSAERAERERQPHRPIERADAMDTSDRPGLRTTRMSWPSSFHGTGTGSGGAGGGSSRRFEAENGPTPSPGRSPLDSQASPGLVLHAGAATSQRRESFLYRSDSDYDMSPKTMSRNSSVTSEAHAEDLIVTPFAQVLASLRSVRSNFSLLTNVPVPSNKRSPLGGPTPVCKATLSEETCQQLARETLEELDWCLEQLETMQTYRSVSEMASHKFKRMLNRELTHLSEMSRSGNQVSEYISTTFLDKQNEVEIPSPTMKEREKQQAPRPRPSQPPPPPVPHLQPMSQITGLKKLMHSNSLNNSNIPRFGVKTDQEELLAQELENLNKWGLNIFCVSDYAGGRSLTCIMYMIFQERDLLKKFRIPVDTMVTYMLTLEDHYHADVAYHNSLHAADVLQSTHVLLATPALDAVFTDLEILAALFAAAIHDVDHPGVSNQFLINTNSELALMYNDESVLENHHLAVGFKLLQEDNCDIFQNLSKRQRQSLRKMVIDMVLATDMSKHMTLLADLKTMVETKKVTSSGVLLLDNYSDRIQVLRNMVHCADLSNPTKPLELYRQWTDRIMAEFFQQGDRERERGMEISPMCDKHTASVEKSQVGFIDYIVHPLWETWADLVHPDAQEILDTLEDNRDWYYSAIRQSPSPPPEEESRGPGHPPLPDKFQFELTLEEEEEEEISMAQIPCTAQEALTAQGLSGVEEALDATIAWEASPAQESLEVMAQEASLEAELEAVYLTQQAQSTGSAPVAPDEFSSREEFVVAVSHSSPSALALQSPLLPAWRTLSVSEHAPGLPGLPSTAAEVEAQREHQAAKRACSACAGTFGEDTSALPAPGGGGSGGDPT
Method in brief: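 Fluorescent substrate turnover by recombinant PDE4A1 read after 1 h by mobility-shift separation. Primary duplicate screen at 25 uM; hits retested in concentration series with a 50 uM maximum, relative to DMSO.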

[5] = target: human Phosphodiesterase 5 (PDE5), PDE5A (gene 8654) (UniProt O76074); assay: NVS_ENZ_hPDE5: NovaScreen (NVS) Enzymatic Assay for human Phosphodiesterase 5 (PDE5) (AID 2283194)
Method in brief: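 Screening began in duplicate at 25 uM, with actives taken into concentration-response. Enzyme activity of recombinant PDE5 toward its substrate was measured at 1 h by fluorescence mobility-shift detection, relative to DMSO controls.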

[6] = target: Tyrosine-protein phosphatase non-receptor type 14 (Homo sapiens) (UniProt Q15678); assay: NVS_ENZ_hPTPN14: NovaScreen (NVS) Enzymatic Assay for human Protein Tyrosine Phosphatase Non-receptor Type 14 (PTPN14) (AID 2283206)
Method in brief: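 Fluorescent substrate turnover by recombinant human PTPN14 was measured 0.5 h after compound addition, with substrate and product separated by mobility shift. Single-point screening at 25 uM, then concentration-response up to 50 uM for chemicals meeting threshold (e.g., 30% inhibition).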

[7] = target: human SRC Proto-Oncogene, Non-receptor Tyrosine Kinase (SRC), SRC (gene 6714) (UniProt P12931); assay: NVS_ENZ_hSRC: NovaScreen (NVS) Enzymatic Assay for human SRC Proto-Oncogene, Non-receptor Tyrosine Kinase (SRC) (AID 2283223)
Method in brief: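 Compounds passing 30% inhibition at 25 uM (duplicate) were titrated to a top concentration of 50 uM. Enzyme activity read by fluorescence with mobility-shift substrate/product separation after 1 h; DMSO baseline.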

[8] = tested on: bovine Histamine 1 Receptor (H1), gene 281231; assay: NVS_GPCR_bH1: NovaScreen (NVS) G Protein-Coupled Receptor Assay for bovine Histamine 1 Receptor (H1) (AID 2283246)
Method in brief: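 Hits from a 25 uM duplicate primary screen were retested in concentration series (top 50 uM); binding measured as scintillation-counted displacement of radioligand from bovine cerebellar membranes after 1 h, normalised to DMSO.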

[9] = target: rat Glutamate Metabotropic Receptor 5 (MGluR5), Grm5 (gene 24418) (UniProt P31424); assay: NVS_GPCR_rmMGluR5: NovaScreen (NVS) G Protein-Coupled Receptor Assay for rat Glutamate Metabotropic Receptor 5 (MGluR5) (AID 2283307)
Method in brief: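 Compounds first screened in duplicate at 25 uM, then in concentration series up to 50 uM if over threshold. Radioligand displacement on rat whole-brain membranes, filtration and scintillation counting after 1.5 h; binding loss relative to DMSO.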

[10] = target: Norway rat Vesicular Monoamine Transporter (VMAT2), neurotransmitter transporter, Slc18a2 (gene 25549) (UniProt Q01827); assay: NVS_TR_rVMAT2: NovaScreen (NVS) Transporter Assay for Norway rat Vesicular Monoamine Transporter (VMAT2), neurotransmitter transporter (AID 2283376);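 note: actives lower the bound radioligand signal below the DMSO level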
Chain of Norway rat Vesicular Monoamine Transporter (VMAT2), neurotransmitter transporter, Slc18a2 (gene 25549) (Q01827 whole entry, looked up): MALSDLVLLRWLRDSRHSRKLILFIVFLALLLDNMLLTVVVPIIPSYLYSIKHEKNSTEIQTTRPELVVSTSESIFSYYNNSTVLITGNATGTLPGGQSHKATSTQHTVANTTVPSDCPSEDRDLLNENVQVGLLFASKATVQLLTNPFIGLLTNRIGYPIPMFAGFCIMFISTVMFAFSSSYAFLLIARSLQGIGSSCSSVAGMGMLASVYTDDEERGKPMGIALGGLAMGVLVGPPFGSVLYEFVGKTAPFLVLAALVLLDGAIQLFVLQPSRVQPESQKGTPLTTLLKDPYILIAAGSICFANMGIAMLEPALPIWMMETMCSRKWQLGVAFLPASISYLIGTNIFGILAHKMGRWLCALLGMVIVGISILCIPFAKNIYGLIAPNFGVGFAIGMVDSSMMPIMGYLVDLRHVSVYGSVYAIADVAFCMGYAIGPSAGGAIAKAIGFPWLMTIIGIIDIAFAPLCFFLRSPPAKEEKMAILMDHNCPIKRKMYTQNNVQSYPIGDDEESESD
Method in brief: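 Binding endpoint from rat forebrain tissue, cell-free; 1 h incubation; filtered radioligand counted; 25 uM duplicate primary then dose series; DMSO negative control.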

[11] = tested on: chicken Androgen Receptor (AR), gene 422165; assay: ATG_chAR_XSP1: Attagene TRANS-FACTORIAL Multi-Species (XSP1) HepG2 Assay for chicken Androgen Receptor (AR) (AID 2283768)
Method in brief: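 Reporter mRNA read by RT-PCR with fluorescent labelling and capillary electrophoresis 24 h after chemical dosing of transiently transfected HepG2 cells. Chicken AR-Gal4 chimera, partially stimulated with 3 nM 6-alpha-fluorotestosterone; activity fitted upward relative to DMSO.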

[12] = tested on: zebrafish Androgen Receptor (AR), gene 100005148; assay: ATG_zfAR_XSP1: Attagene TRANS-FACTORIAL Multi-Species (XSP1) HepG2 Assay for zebrafish Androgen Receptor (AR) (AID 2283771)
Method in brief: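 Gain-of-signal versus DMSO was measured as reporter transcripts quantified by RT-PCR, fluorescent labelling and capillary electrophoresis after 24 h chemical exposure. The cells were HepG2 expressing a chimeric zebrafish AR-GAL4, co-stimulated with 3 nM 6-alpha-fluorotestosterone.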

[13] = tested on: turtle Androgen Receptor (AR), gene 101947425; assay: ATG_trAR_XSP1: Attagene TRANS-FACTORIAL Multi-Species (XSP1) HepG2 Assay for turtle Androgen Receptor (AR) (AID 2283786)
Method in brief: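 Partial androgen stimulation is provided by 3 nM 6-alpha-fluorotestosterone in a multi-species trans-factorial panel expressing a turtle AR–GAL4 fusion in HepG2. After 24 h, reporter mRNA is measured by RT-PCR and capillary electrophoresis and fitted upward against DMSO.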

[14] = target: Estrogen receptor beta (Homo sapiens) (UniProt Q92731); assay: ATG_hERb_XSP1: Attagene TRANS-FACTORIAL Multi-Species (XSP1) HepG2 Assay for human Estrogen Receptor (ESR2) (AID 2283788)
Chain of Estrogen receptor beta (Homo sapiens) (Q92731 whole entry, looked up, the tested form may be a part): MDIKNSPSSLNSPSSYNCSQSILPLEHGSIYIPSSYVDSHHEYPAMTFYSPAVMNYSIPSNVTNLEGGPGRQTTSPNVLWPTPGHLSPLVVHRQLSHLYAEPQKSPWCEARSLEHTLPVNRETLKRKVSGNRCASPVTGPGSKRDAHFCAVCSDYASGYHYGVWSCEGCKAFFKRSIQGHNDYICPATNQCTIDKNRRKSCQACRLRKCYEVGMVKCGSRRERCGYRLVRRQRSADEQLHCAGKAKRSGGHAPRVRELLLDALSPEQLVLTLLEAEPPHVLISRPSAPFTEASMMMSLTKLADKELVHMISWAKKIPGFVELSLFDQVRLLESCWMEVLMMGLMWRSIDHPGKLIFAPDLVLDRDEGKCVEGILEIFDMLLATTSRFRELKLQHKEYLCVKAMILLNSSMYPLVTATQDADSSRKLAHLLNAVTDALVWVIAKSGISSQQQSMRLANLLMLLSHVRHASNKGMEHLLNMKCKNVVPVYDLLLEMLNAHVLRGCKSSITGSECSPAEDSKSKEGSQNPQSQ
Method in brief: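 Multiplexed trans-activation in transfected HepG2: ERβ-Gal4 reporter transcripts after 24 h treatment, detected by RT-PCR plus capillary electrophoresis.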

[15] = target: Nuclear receptor subfamily 1 group I member 2 (Mus musculus) (UniProt O54915); assay: ATG_mPXR_XSP1: Attagene TRANS-FACTORIAL Multi-Species (XSP1) HepG2 Assay for mouse Pregnane X Receptor (PXR) (AID 2283803)
Chain of Nuclear receptor subfamily 1 group I member 2 (Mus musculus) (O54915 whole entry, looked up, the tested form may be a part): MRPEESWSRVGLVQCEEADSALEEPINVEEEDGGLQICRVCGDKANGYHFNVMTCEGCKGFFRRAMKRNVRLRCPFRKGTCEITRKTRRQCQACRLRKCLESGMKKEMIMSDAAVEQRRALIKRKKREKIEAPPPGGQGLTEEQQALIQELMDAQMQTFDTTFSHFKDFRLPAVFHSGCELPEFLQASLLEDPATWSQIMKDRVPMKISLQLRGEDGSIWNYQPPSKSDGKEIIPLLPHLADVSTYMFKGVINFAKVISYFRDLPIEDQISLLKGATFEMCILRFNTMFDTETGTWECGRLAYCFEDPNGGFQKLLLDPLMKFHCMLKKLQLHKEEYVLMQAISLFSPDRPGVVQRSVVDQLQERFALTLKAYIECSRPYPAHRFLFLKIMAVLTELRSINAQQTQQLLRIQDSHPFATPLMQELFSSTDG
Method in brief: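 Transiently transfected HepG2 cells expressing a receptor-Gal4 chimera drive a GAL4-UAS reporter; 3 nM 6-alpha-fluorotestosterone included. Reporter mRNA read 24 h post-dose by RT-PCR and capillary electrophoresis; gain of signal relative to DMSO.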

[16] = ATG_M_19_XSP2: Attagene TRANS-FACTORIAL Multi-Species (XSP2) HepG2 Assay for M32 Transcription Factor (Internal Marker) (AID 2283822)
Method in brief: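 Internal background marker in a multi-species nuclear receptor TRANS panel: transfected HepG2 cells exposed 24 h, with 3 nM 6-alpha-fluorotestosterone and 1.5 nM norgestrel present. Readout is RT-PCR of reporter transcripts resolved by capillary electrophoresis, gain-of-signal versus DMSO.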

[17] = target: Nuclear receptor subfamily 1 group I member 2 (Mus musculus) (UniProt O54915); assay: ATG_mPXR_XSP2: Attagene TRANS-FACTORIAL Multi-Species (XSP1) HepG2 Assay for mouse Pregnane X Receptor (PXR) (AID 2283831)
Method in brief: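 HepG2 cells transiently transfected with GAL4-UAS reporter units expressing chimeric NR-Gal4 proteins; 24 h compound exposure. Reporter mRNA quantified by RT-PCR and capillary electrophoresis fluorescence; gain of signal fitted against DMSO.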

[18] = target: Thyroid hormone receptor alpha (Rattus norvegicus) + Thyroid hormone receptor beta (Rattus norvegicus) (UniProt P18113+P63059); assay: TOX21_TR_LUC_GH3_Agonist_Followup: Tox21 GH3 Thyroid Hormone Receptor Agonism Luciferase Follow-Up Assay (AID 2283939)
Method in brief: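 Agonist-mode confirmatory run: 15 concentrations (5 nM to 92 uM final) on GH3 rat pituitary cells, 24 h at 37C/5% CO2, T3 as positive control. Luminescence read with ONE-Glo after 30 min.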

THRA (gene 7067) = THRA (gene 7067) (UniProt P10827); assay: TOX21_TRA_COA_Agonist_Followup_ratio: Tox21 Thyroid Hormone Receptor alpha Agonism through Coactivator Recruitment Follow-Up Assay, Ratio (AID 2283948; active = hit-call score of the fitted dose curve at least 0.9, where 1 is the maximum; inactive = score below 0.9)
Chain of THRA (gene 7067) (P10827 whole entry, looked up, the tested form may be a part): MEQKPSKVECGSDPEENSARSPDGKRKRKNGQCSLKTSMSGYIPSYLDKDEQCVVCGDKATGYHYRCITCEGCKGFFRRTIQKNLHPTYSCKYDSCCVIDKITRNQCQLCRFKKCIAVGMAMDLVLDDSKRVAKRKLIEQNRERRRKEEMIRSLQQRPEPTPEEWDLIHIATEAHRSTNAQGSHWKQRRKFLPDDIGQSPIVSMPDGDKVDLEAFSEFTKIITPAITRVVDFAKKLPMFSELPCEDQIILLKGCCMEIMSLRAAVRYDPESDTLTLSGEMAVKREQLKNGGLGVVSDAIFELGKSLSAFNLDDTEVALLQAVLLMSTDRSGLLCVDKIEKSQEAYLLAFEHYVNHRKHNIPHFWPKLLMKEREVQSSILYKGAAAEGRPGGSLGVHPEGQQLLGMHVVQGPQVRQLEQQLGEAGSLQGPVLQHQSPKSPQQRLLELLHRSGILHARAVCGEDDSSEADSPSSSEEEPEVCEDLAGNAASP
Method in brief: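 Cell-free TR-FRET: GST-tagged TRα LBD (2.5 nM) with 0.10% BSA and compound, then fluorescein-SRC-2 peptide (200 nM) and Tb-anti-GST antibody (2 nM). Readout 520:495 nm ratio (ex 340 nm), normalized to DMSO (0%) and T3 (100%).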

THRB (gene 7068) = THRB (gene 7068) (UniProt P10828); assay: TOX21_TRB_BLA_Agonist_Followup_ratio: Tox21 Thyroid Hormone Receptor beta Agonism Beta-lactamase (BLA) Follow-Up Assay, Ratio (AID 2283954)
Chain of THRB (gene 7068) (P10828 whole entry, looked up, the tested form may be a part): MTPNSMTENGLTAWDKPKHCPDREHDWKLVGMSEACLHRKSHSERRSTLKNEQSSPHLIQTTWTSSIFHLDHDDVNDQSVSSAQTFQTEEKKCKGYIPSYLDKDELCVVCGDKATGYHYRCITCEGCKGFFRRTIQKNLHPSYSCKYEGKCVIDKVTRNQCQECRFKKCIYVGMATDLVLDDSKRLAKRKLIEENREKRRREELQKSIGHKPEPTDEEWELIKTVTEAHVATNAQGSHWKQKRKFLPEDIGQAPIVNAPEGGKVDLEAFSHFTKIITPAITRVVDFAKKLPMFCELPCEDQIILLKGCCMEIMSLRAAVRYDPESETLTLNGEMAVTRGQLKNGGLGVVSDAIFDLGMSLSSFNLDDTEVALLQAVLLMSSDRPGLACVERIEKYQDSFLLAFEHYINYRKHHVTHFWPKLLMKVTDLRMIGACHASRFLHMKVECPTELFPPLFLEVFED
Method in brief: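 Agonist mode: compounds (11-point, triplicate) incubated 18 h with HEK293T cells carrying GAL4-DBD/human TRβ-LBD and UAS-β-lactamase. Blue/green (460/530 nm) FRET ratio read after 2 h CCF4-AM loading; CellTiter-Glo viability run in the same plates.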

N#CCCCCC#N
outcome [1]: inactive
outcome [2]: inactive
outcome [3]: inactive
outcome [4]: inactive
outcome [5]: inactive
outcome [6]: inactive
outcome [7]: inactive
outcome [8]: inactive
outcome [9]: inactive
outcome [10]: inactive

CC(C)CCCCCCCOC(=O)c1ccccc1C(=O)OCCCCCCCC(C)C
outcome [11]: inactive
outcome [12]: inactive
outcome [13]: inactive
outcome [14]: inactive
AC50 [15]: 0.611 µM (active)
outcome [16]: inactive
AC50 [17]: 1.52 µM (active)
outcome [18]: inactive
outcome (THRA (gene 7067)): inactive
outcome (THRB (gene 7068)): inactive
